SMN2 splice enh: SMN2 splice variant enhancement. 210,000 compounds, 2.8% hits. HEK293 SMN2-luciferase splicing reporter, luminescence, 30-36 h. Potency, µM (series often up to 46.1 µM), inactives show top-dose activity change, positive = activation, usual class: activators; note: % of control where 0% means no effect; nearly all actives have a fitted effect of over 55% in size
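HEK293 cells carry an SMN2 minigene-luciferase reporter in which exon 7 inclusion puts luciferase in frame. Cells were seeded at 2000 cells/well, attached for 10-12 hours, then exposed to compounds for 30-36 hours at 37C before ONE-Glo luminescence.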
Rab9 promoter act: activators of Rab9 promoter. AID 485297. 320,000 compounds, 2.8% hits. Huh7 Rab9 promoter-luciferase reporter, luminescence, 24 h. Potency, µM (highest dose often 9.22 µM), inactives show top-dose activation, negative = inhibition, usual class: activators; note: % of control where 0% means no effect; nearly all actives have a fitted effect of over 60% in size
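Huh7 cells stably carrying a Rab9 promoter-luciferase reporter, 1500 cells per well in OP-MEM I with 10% FBS, treated with compound 24 hours at 37C. Luciferase activity read by luminescence after 10 minutes with Amplite reagent.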
FLuc modulator: inhibits or activates purified firefly luciferase, miR-21 counter-screen; P08659; Potency, µM (top dose mostly 57.5 µM), inactives show top-dose activity change, negative = inhibition, actives largely listed as inhibitors; 360,000 compounds, 6.9% hits; purified FLuc, Km substrates, luminescence inhibition;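 note: plate controls were vehicle for no effect and reference inhibitor for full effect; nearly all actives have a fitted effect of over 55% in size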
Target sequence (P08659 whole entry, looked up): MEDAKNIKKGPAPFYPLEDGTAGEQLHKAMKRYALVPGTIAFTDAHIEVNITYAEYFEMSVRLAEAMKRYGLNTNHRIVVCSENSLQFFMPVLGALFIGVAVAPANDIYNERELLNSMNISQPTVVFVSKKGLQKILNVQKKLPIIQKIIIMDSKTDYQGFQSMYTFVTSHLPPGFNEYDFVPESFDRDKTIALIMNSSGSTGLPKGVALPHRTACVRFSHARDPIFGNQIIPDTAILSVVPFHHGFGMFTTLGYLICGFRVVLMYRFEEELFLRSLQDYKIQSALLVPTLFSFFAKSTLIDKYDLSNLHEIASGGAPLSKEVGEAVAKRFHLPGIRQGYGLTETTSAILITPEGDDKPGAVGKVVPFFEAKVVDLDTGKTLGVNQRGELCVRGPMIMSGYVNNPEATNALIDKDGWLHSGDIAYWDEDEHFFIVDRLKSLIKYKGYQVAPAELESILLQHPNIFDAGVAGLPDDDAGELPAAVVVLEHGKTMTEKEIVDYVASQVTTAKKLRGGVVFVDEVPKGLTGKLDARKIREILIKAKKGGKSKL
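Purified P. pyralis luciferase (10nM final) with 10uM D-luciferin and 10uM ATP (Km levels) in 50mM Tris acetate pH 7.5, 10mM Mg acetate, 0.01% Tween-20, 0.05% BSA; qHTS 6-point titration, ~60 µM downward; luminescence read.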
NPC1 prom act: activators of NPC1 promoter | Huh7 NPC1 promoter luciferase reporter, 24 h | 320,000 compounds, 2.4% hits | Potency, µM (top dose mostly 9.22 µM), without a hit: at the highest dose activation, hits mostly activators | AID 485313; note: % of control where 0% means no effect; nearly all actives have a fitted effect of over 60% in size
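In 1536-well qHTS, Huh7 cells harboring an NPC1 promoter–luciferase construct received compound for 24 h; activation was quantified by luminescence following luciferase reagent addition.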
ELG1 genotox: induces genotoxicity in HEK293T cells with luciferase-tagged ELG1; HEK293T ELG1-luciferase reporter, luminescence, 16 h; AID 504466; 330,000 compounds, 1.3% hits; Potency, µM (series often up to 46 µM), for inactives: top-dose activity change, positive = activation, usual class: activators; note: % of control where 0% means no effect; nearly all actives have a fitted effect of over 60% in size
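Reporter readout depends on ELG1 protein level, which increases with genetic stress. After 16 hr compound exposure at 37 °C, luciferase activity was quantified using ONE-Glo.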
* hit, by the source's call; ? = inconclusive; nt = no result shown; [ ] = dose if it differs, or a comment. Rows were chosen to be rich in hits. Some 7.4% of all compounds tested hit in one or more screens of this group. Calls come from the whole dose curve; as a rule, active = well fitted curve in the direction sought with a large enough effect; inconclusive = small, poorly fitted or top-dose-only effect, or another doubt; inactive = no such curve, though single readings can be large; an effect the other way counts as inactive or inconclusive. Potency is the fitted concentration of half-maximal effect.

SMILES	SMN2 splice enh	Rab9 promoter act	FLuc modulator	NPC1 prom act	ELG1 genotox
Cc1nnc2c(N3CCN(c4ccccc4F)CC3)nc3ccc(C(=O)c4ccccc4)cc3n12	nt	nt	-2.7%	nt	nt
N#CCCCS(=O)(=O)c1nnnn1-c1ccc(Br)cc1	7.4%	nt	nt	nt	nt
CCOC(=O)Cn1c(=O)n(C2CCCCC2)c2nc(-c3ccccc3Cl)nc(C(N)=O)c21	nt	nt	-5.1%	nt	nt
COc1ccc(-c2cc(C)nc3c(-c4ccccc4)cnn23)cc1	?	0.562µM*	0.675µM*	0.501µM*	0.651µM*
Nc1nc(N2CCN(C(=O)c3ccco3)CC2)nc2ccccc12	12.6µM*	?	19µM*	27.2%	13.2%
O=C(OCC(=O)N1CCN(C(=O)c2ccco2)CC1)c1cc(-c2ccc(F)cc2)nc2ccccc12	-7.5%	-13.2%	10.7µM*	-1.6%	-18.6%
C=C1c2ccccc2NC(=O)N1c1ccc(OC)cc1	nt	-0.3%	2.8%	-4.6%	8.5%
C=CCn1c(C)cc(C(=O)CN2C(=O)c3ccccc3S2(=O)=O)c1C	nt	-34.7%	1.51µM*	-32.0%	-4.1%
Cc1ccc(NC(=O)CCCn2nc(C)c3sc4ccccc4c3c2=O)c(Cl)c1	nt	nt	6.01µM*	nt	nt
c1ccc(COc2cccc(CNCc3ccccn3)c2)cc1	-14.9%	10.8%	?	0.8%	1.3%
O=C1OC(CC(=O)N(Cc2nnc(-c3ccc(Cl)cc3)o2)C2CC2)c2ccccc21 (stereo not given)	nt	-1.0%	-5.6%	0.3%	1.3%
O=c1oc2ccccc2cc1-c1csc(Nc2nc3c(F)cccc3s2)n1	-28.1%	-1.8%	-18.9%	15.7%	2.6%
COc1cc(/C=C/C(=O)Nc2ccc3nc4n(c(=O)c3c2)CCCC4)cc(OC)c1OC	nt	-6.7%	-9.1%	-11.1%	-6.3%
Cc1cc(C)c2c(=O)n(CC(=O)Nc3cccc(F)c3)sc2n1	nt	-2.4%	9.53µM*	-2.7%	2.8%
Cc1ccc(OCc2ccc(C(=O)Nc3nccs3)o2)cc1	9.8%	15.9%	16.9µM*	25.8%	3.1%
COc1ccc(N2CCN(c3cc(C)c4ccccc4n3)CC2)cc1	-27.6%	-0.1%	-0.4%	-11.5%	-10.8%
COc1ccc(OC)c(-c2csc(NC(=O)Cc3ccccc3)n2)c1	nt	2.7%	10.7µM*	-0.6%	-20.1%
CCC(C(=O)OCC(=O)Nc1cc(Cl)cc(Cl)c1)c1ccccc1 (stereo not given)	-13.6%	0.4%	-1.8%	-4.2%	1.1%
Cc1ccc(Nc2ncc3c(n2)CC(C)CC3=O)c(C)c1 (stereo not given)	nt	?	7.57µM*	27.1%	7.3µM*
Clc1ccc(-c2cnc3ccccc3n2)cc1	12.6µM*	3.98µM*	4.78µM*	3.16µM*	?
COc1ccc2c(c1OC)C(=O)OC2Nc1nc(-c2ccc(-c3ccccc3)cc2)cs1 (stereo not given)	2.24µM*	0.708µM*	1.35µM*	0.708µM*	3.26µM*
Cc1ccc2c(=O)c(C(=O)c3cccc(Cl)c3)cn(CC(=O)Nc3ccccc3C(F)(F)F)c2n1	nt	nt	-0.9%	nt	nt
c1ccc(-c2ccc(-c3cn4c(n3)CCC4)cc2)cc1	27.4%	?	0.849µM*	0.447µM*	?
Cc1ccc(NC(=O)c2cnn(-c3ccccc3)c2C)cc1	nt	0.398µM*	1.07µM*	0.316µM*	1.46µM*
CCNC(=S)/N=C(\N)Nc1nc(C)c2cc(C)ccc2n1	nt	2.82µM*	6.01µM*	3.55µM*	?
SMILES	SMN2 splice enh	Rab9 promoter act	FLuc modulator	NPC1 prom act	ELG1 genotox
O=C(N/N=C/c1cccs1)c1[nH]ncc1Br	nt	3.98µM*	21.3µM*	3.55µM*	16.4µM*
O=[N+]([O-])c1ccc(O)c(/C=N/NC2=NS(=O)(=O)c3ccccc32)c1	-8.6%	11.8%	8.49µM*	4.3%	-4.1%
COc1ccc(/C=C/C(=O)c2ccccc2)cc1COc1ccc(F)cc1	-18.5%	-5.3%	9.53µM*	-2.4%	-2.3%
Cc1cc(NC(=O)c2cc(C)on2)no1	10.5%	0.9%	-1.0%	4.2%	15.3%
CC1CN2C(c3ccc(Cl)cc3)=CSC2=N1 (stereo not given)	nt	6.9%	2.1%	-3.1%	-6.2%
COc1cccc(-c2cc(C(=O)NCc3ccc(F)cc3)no2)c1	-2.7%	nt	-11.9%	nt	nt
O=C(c1cccs1)c1no[n+]([O-])c1C(=O)c1cccs1	nt	-39.7%	-22.4%	-41.8%	?
O=C1N/C(=N/N=C/c2ccc(O)cc2)SC1Cc1ccccc1 (stereo not given)	nt	0.7%	2.39µM*	2.5%	14.0%
N/C(=N\OC(=O)c1ccco1)c1ccc(Br)cc1	19.8%	?	6.75µM*	?	?
CC(C)CCN(C(=O)CCSc1ccc(F)cc1)c1c(N)n(Cc2ccccc2)c(=O)[nH]c1=O	nt	-5.1%	-3.7%	-1.5%	7.2%
CCOc1ccc(-n2nc(CO)c(C(=O)NCc3cccs3)n2)cc1	-10.4%	nt	19µM*	nt	nt
COCCNC(=O)/C(C#N)=C/c1ccc(N2CCOCC2)o1	8.1%	-2.1%	-9.9%	1.0%	-1.0%
O=C(Cc1ccc(Br)cc1)OCC(=O)c1ccc2c(c1)OCCO2	15.7%	-1.6%	16.9µM*	-4.1%	3.9%
CCOC(=O)c1cnc(SCC(C)C)nc1N	14.1µM*	2.51µM*	6.75µM*	3.16µM*	?
O=C(N/N=C/c1ccc2ncccc2c1)c1ccco1	0.562µM*	0.316µM*	1.35µM*	?	2.59µM*
CCOC(=O)N1CCN(c2ccc(S(=O)(=O)N3CCOCC3)cn2)CC1	nt	nt	nt	nt	0.1%
CN(CC(=O)Nc1ccccc1Br)C(=O)CNC(=O)c1cccs1	nt	-1.1%	-2.7%	-5.2%	0.4%
CCOC(=O)c1sc(N/N=C/c2ccccc2)nc1C	12.6µM*	1.58µM*	2.69µM*	2.82µM*	8.2µM*
Cc1noc(C)c1CSc1nc2ccccc2s1	-11.6%	0.6%	?	-4.3%	?
CCOc1ccc(NC(=O)CN2C(=O)COc3ccc(S(=O)(=O)NC4CCCC4)cc32)cc1	nt	nt	-12.4%	nt	nt
O=c1oc2ccccc2cc1-c1nc(-c2cccc(Cl)c2)cs1	nt	nt	3.4%	nt	nt
O=C1C(=Cc2ccc(Br)o2)C(=O)c2ccccc21	9.2%	21.7%	13.5µM*	9.1%	7.1%
CCNC(=S)N/N=C/c1cn(Cc2ccc(F)cc2)c2ccccc12	-41.3%	-1.2%	5.3%	2.8%	-0.2%
Cc1ccc(C(C(=O)NC2CCCC2)N(CCCO)C(=O)Cn2nnc(-c3ccc(C)o3)n2)cc1 (stereo not given)	nt	-4.0%	-0.6%	-1.6%	6.5%
Cc1ccc2cc3cc(C(=O)NC4CC4)oc3nc2c1	nt	2.51µM*	10.7µM*	3.98µM*	?
SMILES	SMN2 splice enh	Rab9 promoter act	FLuc modulator	NPC1 prom act	ELG1 genotox
C/C(=N/NC(=O)c1cc(-c2ccc(Br)s2)[nH]n1)c1ccco1	-10.1%	-8.0%	23.9µM*	1.0%	3.5%
Cc1ccc(S(=O)(=O)c2cnc(SCC(=O)Nc3ccccc3C(F)(F)F)[nH]c2=O)cc1C	-7.6%	nt	10.7µM*	nt	nt
CC(C)[C@H](NC(=O)C1CCCC1)c1nc2ccccc2[nH]1	13.2%	8.5%	0.3%	0.3%	0.6%
Cc1cccc(N2CCN(CCCNC(=O)c3ccc(NC(=O)C4=CSCCO4)cc3)CC2C)c1 (stereo not given)	nt	-0.5%	-3.2%	-0.9%	-10.3%
Cn1cccc1CNC(=O)Nc1ccc(Cl)cc1	?	3.55µM*	13.5µM*	?	?
COP(=O)(OC)c1nc(-c2ccc(C)cc2)oc1N1CCCCC1	nt	-15.3%	-2.2%	?	-9.6%

High-throughput results: PubChem, National Center for Advancing Translational Sciences (NCATS)
